A selection: hits, their analogues and other compounds. The true share with any hit is near 3.5%.
Bead autofluor: flagged as autofluorescent in microsphere protease counterscreen; compound autofluorescence counterscreen, microsphere flow cytometry; active compounds read high; fluorescence intensity (test concentration not listed); hit rate 3.1% among 360,000; AID 624483; in the data active means fluorescence intensity above about 16000; inconclusive means no clear call, values can overlap the other calls
BoNT-A LC inh2: BoNT A light chain protease inhibition. inhibition, % at 10 µM. multiplex microsphere protease substrate cleavage, flow cytometry. hit rate 0.17% among 360,000. AID 588499
BoNT-F LC inh: blocks Botulinum neurotoxin F light chain protease. Multiplex microsphere protease cleavage assay, flow cytometry. inhibition, % at 10 µM. hit rate 0.22% among 360,000; in the data active means inhibition above about 35%, passing the limit was not always enough; inconclusive means no clear call, values can overlap the other calls
Anthrax LF prot: anthrax lethal factor protease inhibition; multiplex microsphere protease cleavage assay, LF; inhibition, % at 10 µM; hit rate 0.12% among 360,000
Target sequence (P15917 whole entry, looked up): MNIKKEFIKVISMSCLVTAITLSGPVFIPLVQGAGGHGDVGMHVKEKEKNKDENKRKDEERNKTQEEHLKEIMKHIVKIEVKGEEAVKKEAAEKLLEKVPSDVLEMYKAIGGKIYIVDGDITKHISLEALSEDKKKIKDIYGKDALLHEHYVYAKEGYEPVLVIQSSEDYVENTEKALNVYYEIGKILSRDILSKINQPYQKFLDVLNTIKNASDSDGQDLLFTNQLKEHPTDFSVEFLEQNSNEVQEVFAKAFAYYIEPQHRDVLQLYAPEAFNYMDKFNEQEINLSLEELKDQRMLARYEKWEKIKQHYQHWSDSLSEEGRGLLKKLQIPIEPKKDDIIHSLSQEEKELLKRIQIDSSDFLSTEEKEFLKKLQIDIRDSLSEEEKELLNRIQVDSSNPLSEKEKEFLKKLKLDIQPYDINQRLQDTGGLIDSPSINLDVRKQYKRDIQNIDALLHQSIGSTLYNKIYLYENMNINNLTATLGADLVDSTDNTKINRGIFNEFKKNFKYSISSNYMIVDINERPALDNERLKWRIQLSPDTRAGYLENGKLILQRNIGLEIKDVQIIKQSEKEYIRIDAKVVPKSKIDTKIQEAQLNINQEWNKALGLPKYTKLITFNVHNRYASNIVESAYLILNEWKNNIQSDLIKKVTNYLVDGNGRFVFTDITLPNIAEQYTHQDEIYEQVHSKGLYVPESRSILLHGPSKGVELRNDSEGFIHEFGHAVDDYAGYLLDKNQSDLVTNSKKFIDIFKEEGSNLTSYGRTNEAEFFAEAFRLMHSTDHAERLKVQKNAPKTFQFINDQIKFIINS
A number is an active result; n = inactive; u = inconclusive; ! = repeats disagree. Unless noted, no stated cut-off is given here; in the data, active means inhibition above about 30%; inconclusive means no clear call, values can overlap the other calls; inactive means below that.

SMILES | Bead autofluor | BoNT-A LC inh2 | BoNT-F LC inh | Anthrax LF prot
Cc1c([C@@H]2C[C@H]3CN(Cc4cccc(Cl)c4)C(=O)[C@]34CCCN24)cnn1C | n | n | n | n
Cc1cccc(C)c1NC(=O)C(C)NCc1cccs1 (stereo not drawn) | n | n | n | n
Cc1ccc(NC(=O)Nc2nnc(-c3ccncc3)s2)cc1C | n | n | n | n
COc1ccc(-c2nc3ccccc3c(=O)n2-c2cccnc2)cc1 | 22591 | u | n | n
CC(=O)Nc1ccc(NC(=O)c2c(C)noc2C)cc1 | n | n | n | n
COc1ccc(/C(O)=C/C(=O)C(=O)Nc2c(C)n(C)n(-c3ccccc3)c2=O)cc1 | 21666 | n | n | n
N/C(=N\OC(=O)Cc1cccs1)c1ccccc1 | u | n | n | n
Cc1ccc(S(=O)(=O)Nc2ccc(Nc3ccccc3)cc2)cc1 | n | n | n | n
COc1ccc(C2=NO[C@@H]3C(=O)N(c4ccc5c(c4)OCCO5)C(=O)[C@H]23)cc1OC | u | n | n | n
COc1ccc(CNC(=O)CCCCCn2c(SCC#N)nc3cc4c(cc3c2=O)OCO4)cc1 | 19698 | u | n | n
CCn1c(=O)cc(SCC(=O)NCCCN2CCN(c3ccccc3F)CC2)c2ccccc21 | 20693 | n | n | n
O=S1(=O)N[C@H](Cc2ccccc2)COc2cc(N3CCC[C@@H]3CO)ccc21 | n | n | n | n
CCOc1cc(C(C(=O)NCC2CCCO2)N(C(=O)Cn2nnc3ccccc32)c2ccccc2C(C)=O)ccc1O (stereo not drawn) | n | n | n | n
CSc1nsc(SC)c1NC(=O)OCC1CCCO1 (stereo not drawn) | 21471 | n | n | n
COc1ccc(-c2nnc3c4ccccc4c(C)nn23)cc1 | 22622 | n | n | n
Cn1c(SCc2nc3ccccc3[nH]2)nnc1-c1cccnc1 | 20145 | u | n | n
CC(=O)NC(Cc1ccccc1)C(=O)NC1CCN(C(=O)NCc2ccccc2)CC1 (stereo not drawn) | n | n | n | n
CCCC(=O)N1CCN(c2ccc([N+](=O)[O-])c(NC(C)c3ccccc3)c2)CC1 (stereo not drawn) | 16602 | n | n | n
C/C(=N\NC(=O)c1nnn(-c2nonc2N)c1CN1CCCCCC1)c1ccc(Br)cc1 | n | n | n | n
Cc1ccc(C(C)(O)CS(=O)(=O)Cc2ccccc2Cl)cc1 (stereo not drawn) | n | n | n | n
COC(=O)c1ccc2c(=O)n(NC(=O)C(c3ccccc3)c3ccccc3)c(=S)[nH]c2c1 | 16293 | u | n | n
COc1ccc(OCc2nnc(SCC(N)=O)n2N)cc1 | n | n | n | n
CC(OC(=O)CSc1ccccc1)C(=O)NC1CCCCC1C (stereo not drawn) | n | n | n | n
COc1ccc(Cc2nnc(NC(=O)c3ccc(OC(C)=O)cc3)s2)cc1OC | n | n | 35 | n
CSCCC(NS(=O)(=O)c1ccccc1F)C(=O)N1CCCCCCC1 (stereo not drawn) | n | n | n | n
SMILES | Bead autofluor | BoNT-A LC inh2 | BoNT-F LC inh | Anthrax LF prot
C/C(N)=C(/C#N)C(=O)CSc1nnc(Nc2cccc(C)c2)s1 | 17498! | n | n | n
CCc1nc2scc(-c3ccc(C)cc3)c2c(=O)n1N | n | n | n | n
Cc1ccc(C(=O)Cn2c(=N)n(CCN3CCOCC3)c3ccccc32)cc1 | n | n | n | n
COc1cccc(-c2cc(C(=O)NCCc3ccccc3)no2)c1 | 21462 | n | n | n
CCCc1cc(=O)[nH]c(SCC(N)=O)n1 | n | n | u | n
COc1ccc(S(=O)(=O)NCCC(=O)NCc2ccccc2)cc1 | 21763 | n | n | n
CCOC(=O)COn1c(=O)c(-c2ccccc2)[n+]([O-])c2ccccc21 | n | n | n | 30
COc1cc2c(cc1OC)C(C)N(S(=O)(=O)c1ccc(Cl)nc1)CC2 (stereo not drawn) | n | n | n | n
COc1ccc(CC2CCOC2=O)cc1 (stereo not drawn) | 20533 | n | n | n
O=S(=O)(c1ccccc1)c1nc(-c2ccco2)oc1NCCCN1CCOCC1 | n | n | n | n
Cc1ccc(OCC(=O)N2CCCC(CCC(=O)N(C)CCc3ccccn3)C2)cc1 (stereo not drawn) | n | n | n | n
COCCNC(=O)C1(C)CCN(C(=O)c2cc(C(C)(C)C)nn2C)C1 (stereo not drawn) | n | n | n | n
COc1ccc(-c2nnc3ccc(SCC(=O)NCC4CCCO4)nn23)cc1 (stereo not drawn) | 25334 | n | n | n
COc1ccc(CN(CC(O)COCc2ccccc2)S(=O)(=O)c2ccccc2Br)cc1OC (stereo not drawn) | n | n | n | n
Cc1nc(-c2c(C(F)(F)F)noc2-c2ccc(O)cc2O)cs1 | 17928 | u | n | n
CCOC(=O)N1CCN(C(=O)/C(=C/c2ccccc2OC)NC(=O)c2ccccc2)CC1 | 16214 | u | n | n
CC1CCCCN1C(=O)c1cc(-c2ccc3c(c2)OCO3)on1 (stereo not drawn) | n | n | n | n
COc1cccc(C(=O)Nc2c(F)c(F)c(F)c(F)c2F)c1 | 20193 | n | n | n
CC(=O)c1c(C(C)=O)c(C)n(-c2ccc(O)cc2)c1C | 21526 | n | n | n
Cc1ccc(NC(=O)N(Cc2cccnc2)Cc2ccco2)cc1C | 23168 | n | n | n
CCCn1c(NC(=O)c2ccccc2)nc2ccccc21 | n | n | n | n
Cc1ccc(C)c(OCC(=O)Nc2nc3ccc([N+](=O)[O-])cc3s2)c1C | 22520 | u | n | n
O=C(Nc1c(-c2ccccc2)nc2ccccn12)c1cccc(F)c1 | n | n | 35.8 | n
Oc1ccc(-c2onc(C(F)(F)F)c2-c2cscn2)c(O)c1 | n | n | n | n
O=C(Nc1c(C(=O)N2CCOCC2)cnn1-c1ccccc1)c1cccc(F)c1 | n | n | n | n
SMILES | Bead autofluor | BoNT-A LC inh2 | BoNT-F LC inh | Anthrax LF prot
Cn1c(C(=O)N2CCN(Cc3ccc4c(c3)OCO4)CC2)cc2sccc21 | 16552 | n | n | n
O=C1NC(=O)/C(=C\c2cn(CC(=O)N3CCOCC3)c3ccccc23)S1 | n | n | n | n
COc1ccc(OC)c(CN2CCN(C(=O)CNC(=O)c3ccc(C(C)(C)C)cc3)CC2)c1 | n | n | n | n
Cc1ccc(OCC(=O)N(C)CCc2ccccn2)cc1 | 24016 | u | n | n
COc1ccccc1NC(=O)CN(C)S(=O)(=O)c1cc(C)ccc1OC | 16552 | n | n | n
CCCN(CCC)S(=O)(=O)c1ccc(NS(=O)(=O)c2ccc(F)cc2)cc1 | 17098 | n | n | n
CC(C)(C)OC(=O)N1CCC(C(=O)Nc2cccc(C(=O)N3CCCCC3)c2)CC1 | n | n | n | n
Cc1ccc(Cn2c(CN3CC(C)OC(C)C3)nc3c2c(=O)[nH]c(=O)n3C)cc1 (stereo not drawn) | 20485 | n | n | n
CSc1ncccc1C(=O)NC1CCCc2c1cnn2-c1ccc(C)c(C)c1 (stereo not drawn) | n | n | n | n
CN(C)/C=C(/C(=O)c1ccc(Cl)cc1)S(=O)(=O)c1ccc(Cl)cc1 | 16355 | n | n | n
COC(=O)c1ccc(-n2cncn2)c([N+](=O)[O-])c1 | u | n | n | n
O=C(Nc1ccc(F)cc1)N1CCCCCC1 | n | n | n | n
